# Experimental data reported in PubChem BioAssay (NCI).
# Compounds without any hit were thinned out: in the full panel of roughly 79,000, 15% have a hit. A number with no mark means an inactive call. The source made the active and inactive calls. Rule as the data show it: active = growth inhibition above about 70%; inactive = the rest.
# Tests used:
# [1] = NCI Yeast Anticancer Drug Screen. Data for the rad50 strain (AID 155);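 also: 0% = growth of vehicle-only cultures of the same strain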; details: S. cerevisiae rad50 strain growth inhibition, active compounds read high
# Outline: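 Yeast carrying a defined DNA repair defect were exposed to test compounds, and growth was compared with vehicle-treated controls to give percent inhibition.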
# [2] = NCI Yeast Anticancer Drug Screen. Data for the mec2-1 strain (AID 157); details: S. cerevisiae mec2-1 strain, active compounds read high
# Outline: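 Cells of the genetically defined mec2-1 yeast strain are incubated with test compound. Inhibition of growth is calculated against vehicle-treated controls.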
# [3] = NCI Yeast Anticancer Drug Screen. Data for the sgs1 mgt1 strain (AID 161);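 also: 0% = growth of cultures given vehicle only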; details: S. cerevisiae sgs1 mgt1 strain, active compounds read high
# Outline: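 Mutant yeast exposed to compound; growth scored against vehicle-only wells.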
# [4] = NCI Yeast Anticancer Drug Screen. Data for the cln2 rad14 strain (AID 165);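 also: 0% = growth equal to vehicle treated cultures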; details: S. cerevisiae cln2 rad14 strain, active compounds read high
# Outline: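 The screen exposed genetically defined yeast (cln2 rad14) to test compounds and scored growth inhibition relative to vehicle-treated controls.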
# [5] = NCI Yeast Anticancer Drug Screen. Data for the bub3 strain (AID 167); details: S. cerevisiae bub3 mutant strain, active compounds read high
# Outline: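 Compounds were applied to a genetically altered yeast strain carrying a cell-cycle control defect. Growth inhibition was scored against vehicle-treated controls.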
# [6] = NCI Yeast Anticancer Drug Screen. Data for the mlh1 rad18 strain (AID 175); details: S. cerevisiae mlh1 rad18 strain growth inhibition, active compounds read high
# Outline: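 Compound-treated yeast growth, normalised to vehicle controls. Strain bears defined DNA repair mutations.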
# [7] = at 5.0 µM (retest, dose inferred, filed as 0.5)
# [8] = at 50.0 µM (retest, dose inferred, filed as 5.0)
SMILES,"growth inhibition [1, 7]","growth inhibition [1, 8]",growth inhibition ([1]; at 50.0 µM),"growth inhibition [2, 7]","growth inhibition [2, 8]",growth inhibition ([2]; at 50.0 µM),"growth inhibition [3, 7]","growth inhibition [3, 8]",growth inhibition ([3]; at 50.0 µM),"growth inhibition [4, 7]","growth inhibition [4, 8]",growth inhibition ([4]; at 50.0 µM),"growth inhibition [5, 7]","growth inhibition [5, 8]",growth inhibition ([5]; at 50.0 µM),"growth inhibition [6, 7]","growth inhibition [6, 8]",growth inhibition ([6]; at 50.0 µM)
COc1cc(OC)c(C/C=C/c2ccccc2)cc1O,27%,73% (active),10.2%,21%,71% (active),-15.6%,20%,75% (active),16.3%,16%,49%,19.6%,29%,86% (active),-27.8%,30%,93% (active),89.3% (active)
COc1ccc(-c2cc(-c3ccc(OC)cc3OC)[n+](C)c(-c3ccc(OC)cc3OC)c2)cc1,97% (active),98% (active),90% (active),98% (active),99% (active),93% (active),98% (active),99% (active),86.2% (active),97% (active),98% (active),88.2% (active),98% (active),99% (active),81.8% (active),97% (active),99% (active),93% (active)
CC(=O)c1c2c(cc3c1CC1(C3)Cc3cc4c(c(C(=O)O)c3C1)CCC4)CCC2 (stereo not given),53%,94% (active),84% (active),56%,96% (active),79.8% (active),65%,97% (active),89.6% (active),70% (active),95% (active),84.2% (active),63%,95% (active),83.5% (active),73% (active),96% (active),83.4% (active)
O=[N+]([O-])c1ccc(C(Br)(Br)c2ccc([N+](=O)[O-])cc2)cc1,99% (active),99% (active),99.7% (active),97% (active),100% (active),99.7% (active),100% (active),100% (active),99.8% (active),95% (active),99% (active),99.3% (active),80% (active),99% (active),99.5% (active),93% (active),99% (active),99.5% (active)
CCC(C)(C)C(=O)OCC(=O)c1ccc(-c2ccccc2)cc1,-15%,-17%,-5.8%,5%,-4%,8.25%,2%,-3%,-7.4%,33%,-57%,-3.35%,29%,25%,62.2%,-11%,-4%,12.8%
CCCCC1(CC)COC(c2ccccc2OC)OC1 (stereo not given),-6%,88% (active),-28.4%,-5%,88% (active),2.45%,-1%,81% (active),5.5%,-9%,65%,-9.85%,31%,92% (active),76.5% (active),-2%,87% (active),-17.2%
CCC(=O)NC1=CCC(C(C)(C)C)CC1 (stereo not given),2%,-4%,10.2%,1%,4%,-5.55%,1%,4%,-0.5%,4%,-4%,7.9%,9%,18%,42.5%,0%,-1%,-5.45%
O=C(CN1CCOCC1)Nc1nc(-c2ccc(Cl)cc2)cs1,66%,94% (active),79.6% (active),49%,97% (active),53.8%,60%,99% (active),86.4% (active),46%,90% (active),62%,65%,67%,77.6% (active),76% (active),99% (active),85% (active)
O=C(O)CCC12CCCCC1=NC1(CCCCC1)NC2=O (stereo not given),2%,6%,10.6%,-2%,-1%,44.6%,3%,4%,72.7% (active),4%,3%,18.1%,1%,2%,67%,1%,7%,55.6%
O=c1ccc2nc3ccccc3sc-2c1,-13%,98% (active),95.4% (active),22%,98% (active),8.1%,5%,98% (active),76.8% (active),-6%,98% (active),49.8%,7%,98% (active),92.1% (active),4%,98% (active),95.5% (active)
